From PubChem BioAssay
Unmarked numbers belong to inactive results. No rule for the calls is given here.

Each molecule was assayed against Pantothenate synthetase (Mycobacterium tuberculosis (strain ATCC 25618 / H37Rv)) (UniProt P9WIL5) (assay: Recombinant Mtb pantothenate synthetase (PanC) inhibitors, coupled enzyme, confirmatory (AID 375;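 also: 0% = full reaction with vehicle and 100% = no enzyme background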)). Conditions: coupled enzyme assay; at 10 µM, stronger effect = higher value.
Sequence of Pantothenate synthetase (Mycobacterium tuberculosis (strain ATCC 25618 / H37Rv)) (P9WIL5 whole entry, looked up): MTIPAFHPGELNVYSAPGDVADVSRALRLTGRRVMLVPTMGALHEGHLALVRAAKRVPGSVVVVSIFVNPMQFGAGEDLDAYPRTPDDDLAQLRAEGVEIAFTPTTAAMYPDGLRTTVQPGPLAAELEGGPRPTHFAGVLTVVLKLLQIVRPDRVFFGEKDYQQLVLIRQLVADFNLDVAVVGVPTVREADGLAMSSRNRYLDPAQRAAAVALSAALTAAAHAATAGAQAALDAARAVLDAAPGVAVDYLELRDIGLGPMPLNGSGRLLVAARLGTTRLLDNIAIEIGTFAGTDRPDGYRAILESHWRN

| SMILES | inhibition [%] |
| --- | --- |
| CC1=CCC(C(C)(C)NC(=O)c2ccccc2)C/C1=N\O (centres undefined) | 0 |
| CCOc1ccc(S(=O)(=O)N2CCN(c3ccc(C)cc3C)CC2)cc1 | 0 |
| CCn1c(C)cc(=S)c2ccccc21 | 9 |
| O=C1CC(c2cccc(Cl)c2)Cc2nc(N3CCN(c4ccccc4)CC3)ncc21 (centres undefined) | 0 |
| CC1=C(C(=O)N2CCOCC2)C(c2ccccc2F)C2=C(CCCC2=O)N1 (centres undefined) | 3 |
| CCN(C(=O)CN1CCN(c2ccccc2OC)CC1)c1c(N)n(Cc2ccccc2)c(=O)[nH]c1=O | 0 |
| Cc1nn(C)c(C)c1CN(C)C(=O)c1cc2nc(-c3ccco3)cc(C(F)(F)F)n2n1 | 0 |
| CN(C)c1ccnc(NCc2ccccc2)c1C#N | 0 |
| COc1ccc(C2C(C(=O)N3CCCC3)c3cc(OC)c(OC)cc3C(=O)N2C)cc1 (centres undefined) | 0 |
| COCCNC(=O)C(c1ccc(C)o1)N(Cc1cccs1)C(=O)c1snc(C(N)=O)c1N (centres undefined) | 4 |
| O=S(=O)(NCc1cn2ccccc2n1)c1cc(F)ccc1F | 2 |
| O=C1CCCC2=C1C(c1ccc(Br)cc1)c1c([nH]c(=S)[nH]c1=O)N2 (centres undefined) | 0 |
| CCOC(=O)C1(C(=O)OCC)C(c2ccccc2)CC(O)N1C(C)=O (centres undefined) | 0 |
| Cn1c(SCC(=O)Nc2ccc3c(c2)oc2ccccc23)nnc1-c1ccccc1 | 5 |
| CCCSC1=C(C#N)C(c2cc(OC)ccc2OC)CC(=O)N1 (centres undefined) | 14 |
| CC1CCN(C(=O)c2ccc(C(=O)N3CCC(C)CC3)cc2)CC1 | 0 |
| COC(=O)c1sc(S(=O)(=O)NCc2cccs2)c(C(=O)OC)c1C | 0 |
| Cc1noc(COc2ccccc2OCC(O)CNC(C)(C)C)n1 (centres undefined) | 4 |
| O=C(CN1C(=O)c2cccc3cccc1c23)NCC1CCCO1 (centres undefined) | 5 |
| COc1ccc(Cl)c(NC(=O)NCCN2CCN(c3ccccc3)CC2)c1 | 0 |

| SMILES | inhibition [%] |
| --- | --- |
| COc1ccc(OC)c(NC(=O)CSc2nnc(-c3ccco3)n2-c2ccccc2)c1 | 0 |
| Cc1ccc(OC(=O)NC2CCS(=O)(=O)C2)cc1C (centres undefined) | 0 |
| CCOc1ccccc1C1CC(c2ccc(Br)cc2)Nc2nc(N)nn21 (centres undefined) | 10 |
| O=C(Nc1ccncc1)c1cncc(Br)c1 | 0 |
| O=C1C2CC=CCC2C(=O)N1c1ccc(Cc2ccncc2)cc1 (centres undefined) | 0 |
| COc1ccc(OCc2nc(N)nc(Nc3cccc(C)c3C)n2)cc1 | 1 |
| CC(Sc1nnc(-c2cc3ccccc3o2)n1-c1ccccc1)C(=O)O (centres undefined) | 12 |
| Cc1ccc(-n2c3c(cc(C(=O)NCCCN4CCOCC4)c2=O)C(=O)CC(C)(C)C3)cc1 | 0 |
| CCC(C)n1[nH]c(=O)c2c(C)cc(C)nc21 (centres undefined) | 0 |
| Cc1ccc(-c2noc(C3CCCN(C(=O)c4ccccc4)C3)n2)o1 (centres undefined) | 0 |
| CNCCCC1c2ccccc2C=Cc2ccccc21 | 0 |
| NC(=O)NC(=O)CSc1cccc(C(F)(F)F)c1 | 0 |
| Cc1nn(Cc2ccccc2)c(C)c1NC(=O)c1cc(-c2ccco2)on1 | 3 |
| CC(C)CCn1c(SCC#N)nc2c(sc3ccccc32)c1=O | 2 |
| CCn1c(SCc2nc3ccccc3c(=O)[nH]2)nnc1-c1cccnc1 | 4 |
| C/C(CC(O)(/C=N/O)c1ccccc1)=N\O (centres undefined) | 1 |
| COc1ccc(-c2cc(C(=O)NCCc3ccccc3)no2)cc1OC | 4 |
| COc1cc2c(cc1OC)C(c1ccc(C)o1)CC(=O)N2 (centres undefined) | 3 |
| O=C(CCN1C(=O)COc2ccccc21)NCCCN1CCN(c2ccccc2F)CC1 | 0 |
